Screening results from PubChem.
Most compounds without a hit are left out; they make up all but 2.5% or so of the library.
NPR2 activator: human GC-B receptor activators, primary screen, HEK293 GC-B cells, cGMP TR-FRET, EC30 CNP | Atrial natriuretic peptide receptor 2 (Homo sapiens), P20594 | hit rate 0.11% among 370,000 | AID 1920062, 2024 | 0% at EC30 CNP, 100% saturating CNP | activation, % at 10 µM;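 active means activation at 10 µM reaching about 35% in either raw or pattern-adjusted values, limit read from the data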
HSF1 inhib: HSF1 inhibitors in luciferase reporter cells, primary screen, cell-based, NIH3T3, luminescence; hit rate 0.77% among 300,000; activity change, negative = inhibition, % at 7.5 µM (by protocol); NIH3T3-HGL HSE-luciferase, MG132-induced, luminescence 8 h; stronger effect = lower value;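 active means more than half of replicate wells show activity change below -50%, luminescence cut by over half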;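 further: luciferase reports HSF-1 transcriptional activity via heat shock element; 0% = median of DMSO wells and -100% = zero luminescence signal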
aDG glyco up: activators of alpha-DG glycosylation, primary screen, uHTS, Pro5-aDG cells, AlphaScreen | alpha-DG glycosylation AlphaScreen (IIH6); 0% Pro5, 100% B10-LARGE cell signal | activation, % at 10 µM | hit rate 0.22% among 360,000 | AID 624168, 2012;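 active means activation of at least 8% versus controls, or a plate z-score of at least 8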;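 further: Pro5 are CHO cells carrying HIG-tagged alpha-DG that lacks glycosylation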
Dyrk1A ADPGlo: rat Dyrk1A kinase inhibitors, primary screen, biochemical, single point, plate reader. inhibition, % at 12.5 µM. ADP-Glo luminescence, NFATc1 peptide. hit rate 0.43% among 310,000. Dual specificity tyrosine-phosphorylation-regulated kinase 1A (Rattus norvegicus), Q63470. AID 504441, 2011; in the data active means inhibition above about 50%;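 further: plate controls were vehicle with enzyme for no effect and no enzyme for full effect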
NPR1 activator: GC-A stimulated cGMP production enhancers – HEK293 GC-A cells, cGMP TR-FRET, EC30 ANP, primary screen | Atrial natriuretic peptide receptor 1 (Homo sapiens), P16066 | 0% at EC30 ANP, 100% saturating ANP | activation, % at 10 µM | hit rate 0.14% among 370,000 | AID 1671463, 2021; in the data active means activation above about 40%
Target sequence (P16066 whole entry, looked up): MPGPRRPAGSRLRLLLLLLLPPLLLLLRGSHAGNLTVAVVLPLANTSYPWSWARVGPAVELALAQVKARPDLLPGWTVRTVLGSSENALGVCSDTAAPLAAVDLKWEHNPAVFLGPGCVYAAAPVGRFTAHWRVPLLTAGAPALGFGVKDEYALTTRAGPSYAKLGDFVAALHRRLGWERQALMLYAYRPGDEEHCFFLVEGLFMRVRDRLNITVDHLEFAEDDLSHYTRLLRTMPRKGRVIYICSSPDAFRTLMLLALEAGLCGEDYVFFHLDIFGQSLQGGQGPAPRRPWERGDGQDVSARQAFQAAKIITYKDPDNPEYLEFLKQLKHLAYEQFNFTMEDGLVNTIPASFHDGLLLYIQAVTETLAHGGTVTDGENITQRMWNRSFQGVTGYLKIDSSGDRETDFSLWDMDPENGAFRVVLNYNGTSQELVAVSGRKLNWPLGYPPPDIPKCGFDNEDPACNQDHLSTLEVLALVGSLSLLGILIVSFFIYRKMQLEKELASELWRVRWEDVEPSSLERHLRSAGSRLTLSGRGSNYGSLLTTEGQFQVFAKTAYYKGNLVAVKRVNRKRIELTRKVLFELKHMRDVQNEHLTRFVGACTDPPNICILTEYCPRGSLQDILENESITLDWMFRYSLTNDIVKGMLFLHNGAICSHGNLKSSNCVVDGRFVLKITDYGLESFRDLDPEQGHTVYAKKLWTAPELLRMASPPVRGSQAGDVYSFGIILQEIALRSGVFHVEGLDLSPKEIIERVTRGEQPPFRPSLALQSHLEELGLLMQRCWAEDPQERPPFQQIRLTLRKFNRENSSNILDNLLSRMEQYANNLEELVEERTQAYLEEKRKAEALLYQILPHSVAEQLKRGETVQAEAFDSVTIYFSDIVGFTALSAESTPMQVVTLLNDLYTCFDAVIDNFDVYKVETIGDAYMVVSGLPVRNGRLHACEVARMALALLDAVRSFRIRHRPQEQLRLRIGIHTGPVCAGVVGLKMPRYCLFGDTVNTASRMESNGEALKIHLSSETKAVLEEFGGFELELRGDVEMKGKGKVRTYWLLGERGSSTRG
HSF-1 act: HSF-1 activators, primary screen, NIH3T3-HGL cells, MG132 stress, luminescence, single point | activation, % at 9 µM | hit rate 1.7% among 300,000 | AID 504408, 2011 | NIH3T3-HGL HSF-1 luciferase reporter, 8 h; 100% = twice DMSO control signal;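 active means mean replicate activation of at least 50% with a set share of replicates each reaching 50%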;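 further: 0% = median of the neutral control wells and 100% = twice that signal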
* marks the source's active call; other numbers are inactive results; ! = a repeat was not active.

Results for Cc1cc(C)nc(Nc2ccc(F)cc2)n1 ?
NPR2 activator: 0.2; HSF1 inhib: 2.7; aDG glyco up: -0.2; Dyrk1A ADPGlo: 0.8; NPR1 activator: 3.2; HSF-1 act: -4.2

Results for Cc1cccc2cc(CN(Cc3ccccc3)C(=S)NCCCN(C)C)c(=O)[nH]c12 ?
NPR2 activator: -4.3; HSF1 inhib: -74.1*; aDG glyco up: 0.9; Dyrk1A ADPGlo: 3.7; NPR1 activator: -8.5; HSF-1 act: -78.4

How did COc1ccc(S(=O)(=O)Cc2ccc(C(=O)NCCCN(C)c3ccccc3)o2)cc1 do in these assays?
NPR2 activator: -6.3; HSF1 inhib: 27.3; aDG glyco up: -0.6; Dyrk1A ADPGlo: -5.9; NPR1 activator: 0.7; HSF-1 act: 59.8*

How did COc1ccc(C2CC(c3ccccc3)=NN2c2ccc(S(N)(=O)=O)cc2)cc1OC (stereo unspecified) do in these assays?
NPR2 activator: -1.5; HSF1 inhib: 11.1; aDG glyco up: 2.5; Dyrk1A ADPGlo: 1.9; NPR1 activator: 6.2; HSF-1 act: 20.0

Results for Cc1cc(/C(N)=N/OC(=O)c2cccc(Cl)c2)no1 ?
NPR2 activator: -3.4; HSF1 inhib: 20.1; aDG glyco up: 0.2; Dyrk1A ADPGlo: 4.4; NPR1 activator: -2.3; HSF-1 act: 27.8

Results for O=S(=O)(CCc1nc2ccccc2[nH]1)c1ccc(Cl)cc1 ?
NPR2 activator: -2.2; HSF1 inhib: -88.6*; aDG glyco up: 0.1; Dyrk1A ADPGlo: -4.1; NPR1 activator: -0.2; HSF-1 act: -91.3

What do the screens show for `CCCCNC(=O)c1onc(CSc2cccc(Cl)c2)c1C(=O)O`?
NPR2 activator: -0.2; HSF1 inhib: -68.5*; aDG glyco up: 0.3; Dyrk1A ADPGlo: -3.5; NPR1 activator: 2.1; HSF-1 act: -76.4

What do the screens show for `Cc1n[nH]c(C)c1CCOc1ccc(C(C)C)cc1`?
NPR2 activator: -2.8; HSF1 inhib: 47.0; aDG glyco up: 0.0; Dyrk1A ADPGlo: -2.2; NPR1 activator: 6.2; HSF-1 act: 99.6*

How did CCc1ccc(C(=O)Cc2cc3cccc(OC)c3oc2=O)cc1 do in these assays?
NPR2 activator: -1.5; HSF1 inhib: 35.7; aDG glyco up: 0.0; Dyrk1A ADPGlo: -1.6; NPR1 activator: 3.3; HSF-1 act: 79.8*

Results for Cn1c(-c2cc3ccc(OC(=O)C(C)(C)C)cc3oc2=O)nc2ccccc21 ?
NPR2 activator: 8.2; HSF1 inhib: 13.9; aDG glyco up: -0.2; Dyrk1A ADPGlo: 3.3; NPR1 activator: 8.7; HSF-1 act: 57.9*

What do the screens show for `CC1CCN(C(=O)C2CCN(S(=O)(=O)c3ccc(-n4cnnn4)cc3)CC2)CC1`?
NPR2 activator: 3.7; HSF1 inhib: -5.6; aDG glyco up: 0.1; Dyrk1A ADPGlo: 2.5; NPR1 activator: -2.3; HSF-1 act: -2.5

What do the screens show for `COc1ccc(N2C(=O)CSC2c2ccccc2[N+](=O)[O-])cc1` (stereo unspecified)?
NPR2 activator: -1.9; HSF1 inhib: 1.8; aDG glyco up: -0.2; NPR1 activator: -12.6; HSF-1 act: -17.9

Results for CC(/C=C/c1ccco1)=N\NC(=O)COc1ccc(C)c(C)c1 ?
NPR2 activator: 2.3; HSF1 inhib: 67.3; aDG glyco up: -0.2; Dyrk1A ADPGlo: -6.3; NPR1 activator: 2.2; HSF-1 act: 77.5*

How did CCOC(=O)N1CCN(CC(O)COC2CC(C)CC(C)(C)C2)CC1 (stereo unspecified) do in these assays?
NPR2 activator: -3.6; HSF1 inhib: -84.5*; aDG glyco up: 0.2; Dyrk1A ADPGlo: 6.1; NPR1 activator: -5.0; HSF-1 act: -87.8

What do the screens show for `O=c1c2ccccc2cnn1-c1nc2ccccc2[nH]1`?
NPR2 activator: -5.9; HSF1 inhib: -82.8*; aDG glyco up: -0.3; Dyrk1A ADPGlo: 25.2; NPR1 activator: 0.5; HSF-1 act: -84.9

How did COc1ccc(NC(=S)Nc2ccc3nsnc3c2)cc1 do in these assays?
NPR2 activator: -5.2; HSF1 inhib: 39.6; aDG glyco up: 7.8*; Dyrk1A ADPGlo: 11.2; NPR1 activator: 1.1; HSF-1 act: inconclusive

Results for CN1CCC(OC(=O)COc2ccccc2)CC1 ?
NPR2 activator: -0.7; HSF1 inhib: -3.7; aDG glyco up: 0.1; Dyrk1A ADPGlo: -1.4; NPR1 activator: 3.4; HSF-1 act: 7.0

How did Cc1nc2ccc(S(=O)(=O)NC(C(=O)NCc3cccs3)C(C)C)cc2s1 (stereo unspecified) do in these assays?
NPR2 activator: -3.9; HSF1 inhib: -80.6*; aDG glyco up: -0.2; Dyrk1A ADPGlo: 2.2; NPR1 activator: -0.3; HSF-1 act: -84.2

What do the screens show for `CN(N=Nc1ccc([N+](=O)[O-])cc1)c1ccccc1`?
NPR2 activator: -8.8; HSF1 inhib: 44.1; aDG glyco up: -0.6; Dyrk1A ADPGlo: 0.3; NPR1 activator: 3.3; HSF-1 act: 74.3*

How did COc1ccc(NC(=S)Nc2ccc3nc(C)c(C)nc3c2)cc1 do in these assays?
NPR2 activator: 6.1; HSF1 inhib: 1.2; aDG glyco up: -0.1; Dyrk1A ADPGlo: 10.5; NPR1 activator: 6.0; HSF-1 act: -5.4

Results for CCOC(=O)[C@]12CCCC=C1N(Cc1ccc(OC)cc1)C(=O)[C@@H]2CC(=O)NCc1ccccc1 ?
NPR2 activator: 4.3; NPR1 activator: -2.8

What do the screens show for `Oc1ccc(Cl)cc1C=NN1CCCCCC1`?
NPR2 activator: -2.1; aDG glyco up: -0.3; Dyrk1A ADPGlo: -2.1; NPR1 activator: -2.1

What do the screens show for `O=C1c2ccc3c4c(ccc(c24)C(=O)N1c1cccc(O)c1)C(=O)N(c1cccc(O)c1)C3=O`?
NPR2 activator: -0.1; HSF1 inhib: 13.5; aDG glyco up: 4.0*; Dyrk1A ADPGlo: -6.7; NPR1 activator: 8.0; HSF-1 act: 17.4

Results for c1ccc2c(C3=NNC(=NC4CC4)SC3)c[nH]c2c1 ?
NPR2 activator: 4.0; HSF1 inhib: 86.9; aDG glyco up: 0.0; Dyrk1A ADPGlo: 0.1; NPR1 activator: 1.1; HSF-1 act: 156.6*

How did CCN(CC)C(=O)c1cccc(-c2csc(C(C)(NC(C)=O)c3ccccc3)n2)c1 (stereo unspecified) do in these assays?
NPR2 activator: -1.6; aDG glyco up: 0.0; NPR1 activator: 2.5
